# Results taken from PubChem BioAssay (NCATS).
# Records with an inconclusive call do not appear. Entries that show only a call come without a potency. Unmarked numbers belong to inactive results. Active and inactive are the calls of the source. Calls come from the whole dose curve; as a rule, active = well fitted cell-killing curve with a large enough effect; inconclusive = small, poorly fitted or top-dose-only effect, or effect the other way; inactive = flat fitted curve, though single readings scatter.
# Assays:
# Assay in all cases: Primary qHTS to identify gynecologic anti-cancer compounds using libraries of approved drugs and bioactive compounds (AID 1345084); note: nearly all actives have a fitted effect of over 55% in size
# [1] = tested on: C33A; details: Gynecologic cancer cell panel viability, ATPlite luminescence, 48 h; series mostly up to 57.5 µM
# Method in brief: (§1)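 Cells, 1,000 per well, plated 16 h, then exposed 48 h at 37 C to compounds. Viability by ATPlite luminescence after 15 min at room temperature.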
# [2] = tested on: CAOV3; details: Gynecologic cancer cell panel viability, ATPlite luminescence, 48 h; series mostly up to 57.5 µM
# Method in brief: as §1
# [3] = tested on: CASKI; details: Gynecologic cancer cell panel viability, ATPlite luminescence, 48 h; series mostly up to 57.5 µM
# Method in brief: as §1
# [4] = tested on: Es-2; details: Gynecologic cancer cell panel viability, ATPlite luminescence, 48 h; series mostly up to 57.5 µM
# Method in brief: as §1
# [5] = tested on: HeLa; details: Gynecologic cancer cell panel viability, ATPlite luminescence, 48 h; series mostly up to 57.5 µM
# Method in brief: as §1
# [6] = tested on: Hek293T; details: Gynecologic cancer cell panel viability, ATPlite luminescence, 48 h, control line for the selectivity index; series mostly up to 57.5 µM
# Method in brief: as §1
# [7] = tested on: JEG-3; details: Gynecologic cancer cell panel viability, ATPlite luminescence, 48 h; series mostly up to 57.5 µM
# Method in brief: as §1
# [8] = tested on: OV90; details: Gynecologic cancer cell panel viability, ATPlite luminescence, 48 h; series mostly up to 57.5 µM
# Method in brief: as §1
# [9] = tested on: PA-1; details: Gynecologic cancer cell panel viability, ATPlite luminescence, 48 h; series mostly up to 57.5 µM
# Method in brief: as §1
# [10] = tested on: SKOV3; details: Gynecologic cancer cell panel viability, ATPlite luminescence, 48 h; series mostly up to 57.5 µM
# Method in brief: as §1
# [11] = tested on: Tov-21-G; details: Gynecologic cancer cell panel viability, ATPlite luminescence, 48 h; series mostly up to 57.5 µM
# Method in brief: as §1
# [12] = tested on: Tov112D; details: Gynecologic cancer cell panel viability, ATPlite luminescence, 48 h; series mostly up to 57.5 µM
# Method in brief: as §1
# Potency is the fitted concentration of half-maximal effect.
structure (smiles),measurement,setting,value
Cc1nc(C(=O)N2CCC[C@H]2Cc2nnc(-c3ccccc3)o2)c(-c2ccccc2F)s1,Potency,[1],inactive
same,Potency,[2],inactive
same,Potency,[3],inactive
same,Potency,[4],inactive
same,Potency,[5],inactive
same,Potency,[6],inactive
same,Potency,[7],inactive
same,Potency,[8],inactive
same,Potency,[9],inactive
same,Potency,[10],inactive
same,Potency,[11],inactive
same,Potency,[12],inactive
NS(=O)(=O)c1ccc(N2CCN(CC[C@@H]3OCCc4ccccc43)CC2)cc1,Potency,[1],inactive
same,Potency,[2],inactive
same,Potency,[3],inactive
same,Potency,[4],inactive
same,Potency,[5],inactive
same,Potency,[6],inactive
same,Potency,[7],inactive
same,Potency,[8],inactive
same,Potency,[9],inactive
same,Potency,[10],inactive
same,Potency,[11],inactive
same,Potency,[12],inactive
C=C1C(=O)OC2C=C(C)CC/C=C(\CO)CC(O)C12 (configuration not stated),Potency,[1],inactive
same,Potency,[2],inactive
same,Potency,[3],inactive
same,Potency,[4],inactive
same,Potency,[5],inactive
same,Potency,[6],inactive
same,Potency,[7],inactive
same,Potency,[8],inactive
same,Potency,[9],inactive
same,Potency,[10],inactive
same,Potency,[11],inactive
same,Potency,[12],inactive
Nc1nc(OCc2cc(Br)cs2)c2[nH]cnc2n1,Potency,[1],inactive
same,Potency,[2],inactive
same,Potency,[3],inactive
same,Potency,[4],inactive
same,Potency,[5],inactive
same,Potency,[6],inactive
same,Potency,[7],inactive
same,Potency,[8],inactive
same,Potency,[9],inactive
same,Potency,[10],inactive
same,Potency,[11],inactive
same,Potency,[12],inactive
C=C1C(=O)OC2/C=C(\CO)CC/C=C(\C=O)C(O)C(OC(=O)C(C)CC)C12 (configuration not stated),Potency,[1],inactive
same,Potency,[2],inactive
same,Potency,[3],inactive
same,Potency,[4],inactive
same,Potency,[5],inactive
same,Potency,[6],inactive
same,Potency,[7],inactive
same,Potency,[8],inactive
same,Potency,[9],inactive
same,Potency,[10],inactive
same,Potency,[11],inactive
same,Potency,[12],inactive
COc1c(F)cccc1C(=O)N1C[C@@H](C)CC[C@H]1CNc1ccc(Br)cn1,Potency,[1],inactive
same,Potency,[2],inactive
same,Potency,[3],inactive
same,Potency,[4],inactive
same,Potency,[5],inactive
same,Potency,[6],inactive
same,Potency,[7],inactive
same,Potency,[8],inactive
same,Potency,[9],inactive
same,Potency,[10],inactive
same,Potency,[11],inactive
same,Potency,[12],inactive
CCC(CC)Nc1nc(C)c(-c2ccc(OC(F)(F)F)cc2OC)nc1OC,Potency,[1],inactive
same,Potency,[2],inactive
same,Potency,[3],inactive
same,Potency,[4],inactive
same,Potency,[5],inactive
same,Potency,[6],inactive
same,Potency,[7],inactive
same,Potency,[8],inactive
same,Potency,[9],inactive
same,Potency,[10],inactive
same,Potency,[11],inactive
same,Potency,[12],inactive
Cc1c(Cl)cccc1S(=O)(=O)Nc1nc(NCCc2ccccc2)nc2c1CN(Cc1ccccc1)CC2,Potency,[1],inactive
same,Potency,[2],inactive
same,Potency,[3],inactive
same,Potency,[4],inactive
same,Potency,[5],inactive
same,Potency,[6],inactive
same,Potency,[7],inactive
same,Potency,[8],inactive
same,Potency,[9],inactive
same,Potency,[10],inactive
same,Potency,[11],inactive
same,Potency,[12],inactive
O=c1[nH]cnc2c([C@@H]3N[C@H](CO)[C@@H](O)[C@H]3O)c[nH]c12,Potency,[1],inactive
same,Potency,[2],inactive
same,Potency,[3],inactive
same,Potency,[4],inactive
same,Potency,[5],inactive
same,Potency,[6],inactive
same,Potency,[7],inactive
same,Potency,[8],inactive
same,Potency,[9],inactive
same,Potency,[10],inactive
same,Potency,[11],inactive
same,Potency,[12],inactive
C[C@]12CC[C@@H]3c4ccc(O)c(O)c4CC[C@H]3[C@@H]1CCC2=O,Potency,[1],inactive
same,Potency,[2],inactive
same,Potency,[3],inactive
same,Potency,[4],inactive
same,Potency,[5],inactive
same,Potency,[6],inactive
same,Potency,[7],inactive
same,Potency,[8],inactive
same,Potency,[9],inactive
same,Potency,[10],inactive
same,Potency,[11],inactive
same,Potency,[12],inactive
COc1cccc(N2CCN(C3=Nc4c(F)cccc4[C@H](CC(=O)O)N3c3cc(C(F)(F)F)ccc3OC)CC2)c1,Potency,[1],inactive
same,Potency,[2],inactive
same,Potency,[3],inactive
same,Potency,[4],inactive
same,Potency,[5],inactive
same,Potency,[6],inactive
same,Potency,[7],inactive
same,Potency,[8],inactive
same,Potency,[9],inactive
same,Potency,[10],inactive
same,Potency,[11],inactive
same,Potency,[12],inactive
Cc1cccc(-c2[nH]ncc2-c2ccc(F)c(-c3cnn(CCO)c3)c2)n1,Potency,[1],inactive
same,Potency,[2],inactive
same,Potency,[3],inactive
same,Potency,[4],inactive
same,Potency,[5],inactive
same,Potency,[6],inactive
same,Potency,[7],inactive
same,Potency,[8],inactive
same,Potency,[9],inactive
same,Potency,[10],inactive
same,Potency,[11],inactive
same,Potency,[12],inactive
C=C1C(=O)O[C@@H]2[C@H]1CCC(C)=C(CCC(=O)O)[C@@]2(C)O,Potency,[1],inactive
same,Potency,[2],inactive
same,Potency,[3],inactive
same,Potency,[4],inactive
same,Potency,[5],inactive
same,Potency,[6],inactive
same,Potency,[7],inactive
same,Potency,[8],inactive
same,Potency,[9],inactive
same,Potency,[10],inactive
same,Potency,[11],inactive
same,Potency,[12],inactive
CC(=O)OC[C@]12[C@H](OC(C)=O)[C@H](OC(=O)c3ccccc3)[C@@H]3[C@@H](OC(C)=O)[C@]1(OC3(C)C)[C@H](C)C[C@H](OC(C)=O)[C@@H]2OC(=O)c1ccccc1,Potency,[1],inactive
same,Potency,[2],inactive
same,Potency,[3],inactive
same,Potency,[4],inactive
same,Potency,[5],inactive
same,Potency,[6],inactive
same,Potency,[7],inactive
same,Potency,[8],inactive
same,Potency,[9],inactive
same,Potency,[10],inactive
same,Potency,[11],inactive
same,Potency,[12],inactive
CC(CCC1(O)OC2CC3C4CC=C5C[C@@H](O[C@@H]6O[C@H](CO)[C@@H](O[C@@H]7O[C@@H](C)[C@H](O)[C@@H](O)[C@H]7O)[C@H](O)[C@H]6O[C@@H]6O[C@@H](C)[C@H](O)[C@@H](O)[C@H]6O)CC[C@]5(C)C4CC[C@]3(C)[C@@]2(O)[C@@H]1C)CO[C@@H]1O[C@H](CO)[C@@H](O)[C@H](O)[C@H]1O (some centres not stated),"activity change, negative = cytotoxicity",[1],-5.46% [at 11.6 µM]
same,Potency,[2],1000 nM (active)
same,"activity change, negative = cytotoxicity",[3],14.6% [at 11.6 µM]
same,"activity change, negative = cytotoxicity",[4],10.8% [at 11.6 µM]
same,"activity change, negative = cytotoxicity",[5],4.9% [at 11.6 µM]
same,"activity change, negative = cytotoxicity",[6],7.85% [at 11.6 µM]
same,"activity change, negative = cytotoxicity",[7],5.47% [at 11.6 µM]
same,"activity change, negative = cytotoxicity",[8],3.45% [at 11.6 µM]
same,"activity change, negative = cytotoxicity",[9],19.4% [at 11.6 µM]
same,"activity change, negative = cytotoxicity",[10],2.43% [at 11.6 µM]
same,"activity change, negative = cytotoxicity",[11],0.779% [at 11.6 µM]
same,"activity change, negative = cytotoxicity",[12],-0.117% [at 11.6 µM]
CC1(C)CC[C@]2(C(=O)O)[C@H](O)C[C@]3(C)C(=CCC4[C@@]5(C)CC[C@H](O[C@@H]6O[C@H](CO[C@@H]7OC[C@H](O)[C@H](O)[C@H]7O[C@@H]7OC[C@H](O)[C@H](O)[C@H]7O)[C@@H](O)[C@H](O)[C@H]6O)C(C)(C)C5CC[C@]43C)[C@@H]2C1 (some centres not stated),"activity change, negative = cytotoxicity",[1],3.19% [at 11.6 µM]
same,"activity change, negative = cytotoxicity",[2],6.12% [at 11.6 µM]
same,"activity change, negative = cytotoxicity",[3],-7.68% [at 11.6 µM]
same,"activity change, negative = cytotoxicity",[4],-0.336% [at 11.6 µM]
same,"activity change, negative = cytotoxicity",[5],-1.57% [at 11.6 µM]
same,"activity change, negative = cytotoxicity",[6],-1.34% [at 11.6 µM]
same,"activity change, negative = cytotoxicity",[7],14% [at 11.6 µM]
same,"activity change, negative = cytotoxicity",[8],2.79% [at 11.6 µM]
same,"activity change, negative = cytotoxicity",[9],4.95% [at 11.6 µM]
same,"activity change, negative = cytotoxicity",[10],13.8% [at 11.6 µM]
same,"activity change, negative = cytotoxicity",[11],4.39% [at 11.6 µM]
same,"activity change, negative = cytotoxicity",[12],15.2% [at 11.6 µM]
